Data: PubChem BioAssay
Values joined by “and” are separate entries in the source; they are usually repeats but may differ in a detail not shown here. Equal values may be shown once. Results filed as inconclusive are left out. Active and inactive are the calls of the source.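 Rule for the calls, unless noted: active = compounds whose cell count with miR-34 switched on is under 0.7 times the count with it off; inactive = the rest.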

Key:
[1] = stimulators of nuclear beta-catenin in C2C12, primary screen, imaging, WNT3A-conditioned medium, mouse C2C12, NPC library (AID 1117326; in the data active = nuclear beta-catenin stimulation mostly above about 4.2%, no sharp cut-off; inactive = mostly below about 10%; note: reference of the scale not given here); details: stronger effect = higher value
[2] = stimulators of insulin release from INS-1E, primary screen, cell-based, 5 mM glucose, NPC library (AID 1117329;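 active = compound raises insulin release from rat beta cells at 5 mM glucose, no numeric limit stated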; note: reference of the scale not given here); details: rat INS-1E insulin secretion, at 10 µM, stronger effect = higher value
[3] = growth inhibition of GSK3B-pretreated HCT116 cells – cell-based, CellTiter-Glo, 0.2 to 20 µM (AID 1117336;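 active = compounds lowering colon cancer cell viability after pretreatment blocking the GSK3B kinase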); details: HCT116 viability after GSK3B inhibitor, at 20 µM, stronger effect = higher value
[4] = inhibition of endothelial tube formation, primary screen, imaging, VEGF stimulated, CD31 staining, tube area, NPC library (AID 1117340;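 active = compound that reduces growth-factor-driven endothelial tube area in a mixed cell culture, no cutoff stated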); details: VEGF-stimulated ADSC/ECFC co-culture, at 10 µM, stronger effect = higher value
[5] = glucagon-like peptide 1 release enhancers, primary assay, NCI-H716 cell line, NPC library (AID 1117341;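 active = compound raises GLP1 secretion from the human gut endocrine cells, with no numeric limit stated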; note: reference of the scale not given here); details: NCI-H716 cells, at 10 µM, stronger effect = higher value
[6] = HCT116 colon cancer cell growth inhibition, primary screen, CellTiter-Glo luminescence, NPC library (AID 1117342;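 active = compounds that lower survival of HCT116 colon cancer cells in the luminescence readout, no numeric limit stated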); details: at 20 µM (top of the series)
[7] = CellTiter-Glo luminescent readout of SW480 viability loss, NPC library primary (AID 1117343;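 active = compounds that lower viability of the colon cancer cells in the luminescence readout, with no numeric limit stated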); details: CellTiter-Glo luminescence; at 20 µM (top of the series) unless noted
[8] = decreased DLD-1 cellular survival, CellTiter-Glo luminescent readout, NPC compound collection, primary HTS (AID 1117346;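 active = compounds that lower survival of DLD-1 colon cancer cells in the luminescence readout, no cutoff given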); details: DLD-1 viability, CellTiter-Glo luminescence; at 20 µM (top of the series)
[9] = system: Aerobactin synthetase IucA (Klebsiella pneumoniae); assay: IucA aerobactin synthetase inhibitors, biochemical, Tocris library, absorbance (AID 1345561; call rule not given here;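 note: 100% = enzyme without compound and 0% = no enzyme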); details: purified IucA enzyme assay, absorbance (OD) read-out; stronger effect = lower value;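 tested at 8 µM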
[10] = growth inhibition of DIPG glioma cells, dose response, cell-based, SU-DIPG-XIII, MIPE4.0, CellTiter-Glo, qHTS (AID 1347061; cut-off not given, nearly all actives have AC50 up to about 37 µM;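 note: cells exposed to compound for 48 hours before readout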); details: SU-DIPG-XIII viability, CellTiter-Glo ATP luminescence
[11] = SU-DIPG-XXV glioma cell viability, MIPE5.0 library, qHTS (AID 1347068; cut-off not given, nearly all actives have IC50 up to about 30 µM)
[12] = sensitizers of A549 cells to miR-34 induction, primary screen, imaging, A549 dox-inducible miR-34, nuclei and caspase counts (AID 1347080); details: A549 miR-34 inducible, Hoechst nuclei count, 48 h
[13] = viability rescue of complex I mutant cybrids, primary screen, cell-based, galactose medium, ATP luminescence (AID 1645843;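 active = z-score of at least 1.8 in each of two replicates, scored against plate mean and spread of sample wells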;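 note: positive z means more ATP and so rescue of galactose-driven cybrid death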); details: complex I mutant cybrid cells, 72 h, stronger effect = higher value
[14] = growth inhibition of DIPG glioma cells, dose response, cell-based, SU-DIPG-XVII, MIPE5.0, CellTiter-Glo, qHTS (AID 1347060; cut-off not given, nearly all actives have AC50 up to about 26 µM); details: SU-DIPG-XVII viability, CellTiter-Glo ATP luminescence
[15] = survival rescue of mitochondrial mutant cells in low glucose, primary screen, MELAS cybrids, Rieske KO mouse fibroblasts, CellTiter-Glo (AID 1508586;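 active = mean z-score across replicates of 1.96 or higher in either the MELAS or the Rieske mutant cell line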;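 note: z relative to plate mean and SD of compound and empty wells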)
[16] = liver-stage malaria parasite growth inhibition, primary screen, cell-based, HepG2, luciferase luminescence, HepG2 viability (AID 624349; in the data active = parasite load remaining mostly below about 12%, no sharp cut-off; inactive = mostly above about 10%;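 note: 100% = mean of DMSO negative control wells on the same plate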); details: P. berghei liver stage in HepG2, luciferase luminescence, concentration not given here; parasite load remaining: stronger effect = lower value; viability: measured here: HepG2 viability without parasites
[17] = stronger effect = lower value, cell number ratio, induced over uninduced
[18] = measured here: relative caspase fold change +Dox/-Dox
[19] = measured here: total cells with miR-34 induction, stronger effect = lower value
[20] = measured here: total cells without miR-34 induction
[21] = MELAS cybrid survival, CellTiter-Glo 48 h, stronger effect = higher value
[22] = Rieske KO mouse fibroblast survival, CellTiter-Glo 72 h

C[C@@H](CN1CC(=O)NC(=O)C1)N1CC(=O)NC(=O)C1
nuclear beta-catenin stimulation ([1]; at 10 µM): 9.7% (inactive)
nuclear beta-catenin stimulation ([1]; stimulation, at 2 µM): 13.9%
insulin secretion stimulation [2]: 5.3% (inactive)
viability decrease [3]: 70.9% (active)
tube area decrease [4]: 37.9% (inactive)
GLP1 secretion stimulation [5]: -2.7% (inactive)
inhibition of viability [6]: 62% (active)
viability decrease (inhibition) [7]: 53.1% (active)
viability decrease (inhibition) [8]: 47.2% (inactive)
remaining activity [9]: 106% (inactive)
outcome [10]: inactive
outcome [11]: inactive
fold change [12, 17]: 0.977 (inactive)
fold change [12, 18]: 1.07
cell count [12, 19]: 8720
cell count [12, 20]: 8920
z-score [13]: 0.075 (inactive)

COc1cc2c(cc1OC)[C@@H]1CC(=O)[C@@H](CC(C)C)CN1CC2
nuclear beta-catenin stimulation ([1]; at 10 µM): 0.6% (inactive)
nuclear beta-catenin stimulation ([1]; stimulation, at 2 µM): 0.1%
insulin secretion stimulation [2]: -1.9% (inactive)
viability decrease [3]: -9.4% (inactive)
tube area decrease [4]: -10% (inactive)
GLP1 secretion stimulation [5]: -2.7% (inactive)
inhibition of viability [6]: 21.4% (inactive)
viability decrease (inhibition) [7]: 2.6% (inactive)
viability decrease (inhibition) [8]: 5.2% (inactive)
remaining activity [9]: 81.5% (inactive)
fold change [12, 17]: 0.993 (inactive)
fold change [12, 18]: 1.02
cell count [12, 19]: 8740
cell count [12, 20]: 8800
z-score [13]: 0.105 (inactive)

COC(=O)[C@@H]1CC2=CC(=O)CC[C@]2(C)[C@@]23O[C@@H]2C[C@@]2(C)[C@@H](CC[C@@]24CCC(=O)O4)[C@H]13
nuclear beta-catenin stimulation ([1]; at 10 µM): -0.1% (inactive)
nuclear beta-catenin stimulation ([1]; stimulation, at 2 µM): 1.3%
insulin secretion stimulation [2]: -0.55% (inactive)
viability decrease [3]: -0.7% (inactive)
tube area decrease [4]: 23.1% (inactive)
GLP1 secretion stimulation [5]: -1.5% (inactive)
inhibition of viability [6]: -5.5% (inactive)
viability decrease (inhibition) [7]: 24.4% (inactive)
viability decrease (inhibition) [8]: -7.2% (inactive)
remaining activity [9]: 96.4% (inactive)
outcome [14]: inactive
outcome [10]: inactive
outcome [11]: inactive
fold change [12, 17]: 0.96 (inactive)
fold change [12, 18]: 1.45
cell count [12, 19]: 9220
cell count [12, 20]: 9600
z-score [13]: -0.005 (inactive)

C[C@H]1O[C@H](O[C@H]2[C@H](O)[C@@H](O)[C@@H](O[C@H]3[C@H](O)[C@@H](O)[C@H](O)O[C@@H]3CO)O[C@@H]2CO)[C@H](O)[C@@H](O)[C@@H]1N[C@H]1C=C(CO)[C@@H](O)[C@H](O)[C@H]1O
nuclear beta-catenin stimulation ([1]; at 10 µM): -0.6% (inactive)
nuclear beta-catenin stimulation ([1]; stimulation, at 2 µM): -1.1%
insulin secretion stimulation [2]: 0.7% (inactive)
viability decrease [3]: -5.3% (inactive)
tube area decrease [4]: -8.2% (inactive)
GLP1 secretion stimulation [5]: -2.2% (inactive)
inhibition of viability [6]: 18.9% (inactive)
viability decrease (inhibition) [7]: -0.4% (inactive)
viability decrease (inhibition) [8]: -0.5% (inactive)
remaining activity [9]: 108% (inactive)
fold change [12, 17]: 0.838 (inactive)
fold change [12, 18]: 1.97
cell count [12, 19]: 7710
cell count [12, 20]: 9210
z-score [15, 21]: -0.1 (inactive)
z-score [15, 22]: -0.573
z-score [13]: 0.18 (inactive)

CCc1cc(Cl)c(OC)c(C(=O)NC[C@@H]2CCCN2CC)c1O
parasite load remaining [16]: 103% (inactive)
viability [16]: 87.5%
nuclear beta-catenin stimulation ([1]; at 10 µM): 4.5% (inactive)
nuclear beta-catenin stimulation ([1]; stimulation, at 2 µM): 1.7%
insulin secretion stimulation [2]: 5.2% (inactive)
viability decrease [3]: -86.7% (inactive)
tube area decrease [4]: 2.8% (inactive)
GLP1 secretion stimulation [5]: 5.8% (inactive)
inhibition of viability [6]: 51.9% (active)
viability decrease (inhibition) [7]: 58.3% (active)
viability decrease (inhibition) [8]: 14.4% (inactive)
remaining activity [9]: 112% (inactive)
fold change [12, 17]: 0.835 (inactive) and 0.921 (inactive)
fold change [12, 18]: 0.937 and 0.744
cell count [12, 19]: 7860 and 8160
cell count [12, 20]: 9410 and 8850
z-score [15, 21]: 0.117 (inactive)
z-score [15, 22]: 0.179
z-score [13]: -0.605 (inactive)
